Data: PubChem BioAssay AID1159580 (chemical genetic matrix, 2015)
Several values for one entry are separate records, joined by “and”; a condition that tells them apart may be missing. Equal values may be shown once. About 2,000 (36%) of roughly 5,500 compounds were called active. Inconclusive results (about 18%) are left out. Cut-off read from the data, not from the text of the source: active = normalized growth mostly below about 0.91 (no sharp cut-off); inconclusive = no clear call, values can overlap the other calls; inactive = mostly above about 0.92. This is one part of the list.

Assay: chemical genetic growth profiling, strain panel (AID 1159580);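 note: tested at 20 µM; growth read once vehicle control cultures reached saturation at 30 °C; 1 = growth at the plate median or of vehicle wells; lower values mean less growth of the strain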
Conditions: S. cerevisiae deletion strains, growth OD
[1] = locus YAL040C, strain CLN3, hits give low values
[2] = locus YCL061C, strain MRC1 (second series), hits give low values
[3] = locus YDR150W, strain NUM1, hits give low values
[4] = locus YDR363W, strain ESC2, hits give low values
[5] = locus YER002W, strain NOP16, hits give low values
[6] = locus YGR078C, strain PAC10, hits give low values
[7] = locus YMR307W, strain GAS1, hits give low values
[8] = locus YNL153C, strain GIM3, hits give low values
[9] = locus YNL175C, strain NOP13, hits give low values
[10] = locus YNL197C, strain WHI3, hits give low values
[11] = locus YNL224C, strain SQS1, hits give low values
[12] = locus YOR083W, strain WHI5 (second series), hits give low values
[13] = locus YJR075W, strain HOC1, hits give low values

Measured: normalized growth

N[C@@H](CCC(=O)N[C@H](CSN=O)C(=O)NCC(=O)O)C(=O)O
inactive: [1] 1 | [2] 1.01 | [3] 1 | [4] 1.05 | [5] 1 | [6] 1.02 | [7] 0.996 | [8] 1.01 | [9] 1.01 | [10] 1 | [11] 1 | [12] 1.01 | locus YPL055C, strain LGE1, hits give low values 1.02 | locus YPL241C, strain CIN2, hits give low values 0.995

CCn1ccnc1CC1COc2ccccc2O1 (configuration not stated)
inactive: [1] 1.02 | [2] 1 | [3] 1 | [4] 0.993 | [5] 1.01 | locus YGR229C, strain SMI1, hits give low values 0.993 | [13] 1 | [7] 0.996 | locus YNL128W, strain TEP1, hits give low values 1.01 | [9] 0.997 | [10] 0.996 | [11] 1.01 | [12] 1.07

COc1c2c(cc3c1OCO3)CCN(C)C2
inactive: locus YAL021C, strain ccr4, hits give low values 0.987 | locus YAL026C, strain drs2, hits give low values 1.01 | locus YAL030W, strain snc1, hits give low values 1.01 | locus YBL061C, strain skt5, hits give low values 1.02 | locus YBR009C, strain hhf1, hits give low values 1.02 | locus YBR021W, strain FUR4, hits give low values 0.988 | locus YBR023C, strain chs3, hits give low values 1.01 | locus YBR171W, strain sec66, hits give low values 1.03 | locus YBR229C, strain ROT2, hits give low values 1.01 | locus YBR231C, strain swc5, hits give low values 1.01 | locus YBR279W, strain paf1, hits give low values 1 | locus YCL011C, strain gbp2, hits give low values 1.01 | locus YCL016C, strain dcc1, hits give low values 1.01 | locus YCL029C, strain bik1, hits give low values 1 | locus YCL061C, strain MRC1, hits give low values 1.02 | locus YCL069W, strain vba3, hits give low values 1 | locus YCR088W, strain abp1, hits give low values 1.01 | locus YDL005C, strain med2, hits give low values 1.02 | locus YDL035C, strain GPR1, hits give low values 1.02 | locus YDL040C, strain nat1, hits give low values 0.996 | locus YDL074C, strain BRE1, hits give low values 1.01 | locus YDL101C, strain DUN1, hits give low values 1.02 | locus YDL185W, strain tfp1, hits give low values 0.995 | locus YDL192W, strain arf1, hits give low values 1.01 | locus YDR001C, strain nth1, hits give low values 1.01 | locus YDR069C, strain doa4, hits give low values 1.02 | locus YDR101C, strain arx1, hits give low values 1 | locus YDR137W, strain rgp1, hits give low values 1.01 | locus YDR159W, strain sac3, hits give low values 1.01 | locus YDR162C, strain NBP2, hits give low values 1.01 | locus YDR195W, strain ref2 0.999 | locus YDR297W, strain sur2, hits give low values 0.999 | locus YDR318W, strain mcm21, hits give low values 1 | locus YDR334W, strain swr1, hits give low values 1.02 | locus YDR335W, strain msn5, hits give low values 0.998 | locus YDR388W, hits give low values 1 | locus YDR392W, strain spt3, hits give low values 0.991 | locus YDR502C, strain sam2, hits give low values 1 | locus YEL003W, strain gim4, hits give low values 1.01 | locus YEL037C, strain rad23, hits give low values 1 | locus YEL061C, strain CIN8 (second series), hits give low values 1 | locus YEL061C, strain CIN8, hits give low values 1.01 | locus YER015W, strain faa2, hits give low values 1.01 | locus YER016W, strain bim1, hits give low values 1.02 | locus YER110C, hits give low values 0.996 | locus YER111C, strain swi4, hits give low values 1.01 | locus YER155C, strain BEM2 (second series), hits give low values 1.02 | locus YER155C, strain BEM2, hits give low values 1.01 | locus YER167W, strain BCK2, hits give low values 1 | locus YFR010W, strain ubp6, hits give low values 1.02 | locus YGL078C, strain dbp3, hits give low values 1 | locus YGL086W, strain mad1, hits give low values 1.02 | locus YGL167C, strain pmr1, hits give low values 1.02 | locus YGL173C, strain kem1, hits give low values 1.02 | locus YGL227W, strain vid30, hits give low values 1.01 | locus YGL240W, strain doc1, hits give low values 1.02 | locus YGL248W, strain PDE1, hits give low values 1.01 | locus YGL253W, strain hxk2, hits give low values 1.01 | [6] 1.01 | locus YGR135W, strain pre9, hits give low values 0.992 | locus YGR252W, strain gcn5, hits give low values 0.986 | locus YHR013C, strain ard1, hits give low values 1.01 | locus YHR027C, strain rpn1, hits give low values 1.02 | locus YHR030C, strain SLT2, hits give low values 1 and 1.06 | locus YHR079C, strain IRE1 (second series), hits give low values 1.02 | locus YHR079C, strain IRE1, hits give low values 1.05 | locus YHR094C, strain hxt1, hits give low values 0.994 | locus YHR129C, strain ARP1, hits give low values 1 | locus YHR142W, strain chs7, hits give low values 0.991 | locus YHR200W, strain rpn10, hits give low values 0.975 | locus YIL066C, strain RNR3, hits give low values 1.01 | locus YIL073C, strain SPO22, hits give low values 1.01 | locus YIL125W, strain kgd1, hits give low values 1 | locus YIR030C, strain dcg1, hits give low values 0.997 | locus YJL092W, strain hpr5, hits give low values 1.01 | locus YJL095W, strain BCK1 (second series), hits give low values 1.01 | locus YJL095W, strain BCK1, hits give low values 0.996 and 1.04 | locus YJL115W, strain asf1, hits give low values 1.01 | locus YJL129C, strain trk1, hits give low values 1.03 | locus YJL134W, strain LCB3, hits give low values 0.998 | locus YJL154C, strain vps35, hits give low values 0.998 | locus YJL164C, strain tpk1, hits give low values 0.992 | locus YJL166W, strain qcr8, hits give low values 0.999 | locus YJL168C, strain set2, hits give low values 1 | locus YJL187C, strain SWE1 (second series), hits give low values 1.01 | locus YJL187C, strain SWE1, hits give low values 1.01 | locus YJR043C, strain POL32, hits give low values 1.02 | locus YJR066W, strain TOR1, hits give low values 0.976 | [13] 1.01 | locus YKL009W, strain mrt4, hits give low values 1.02 | locus YKL068W, hits give low values 0.992 | locus YKL085W, strain MDH1 (second series), hits give low values 0.999 | locus YKL085W, strain MDH1, hits give low values 0.999 | locus YKL160W, strain elf1, hits give low values 0.992 | locus YKL190W, strain CNB1, hits give low values 1.01 | locus YKR001C, strain vps1, hits give low values 0.964 | locus YKR026C, strain gcn3, hits give low values 1.01 | locus YKR091W, strain srl3, hits give low values 0.998 | locus YLL001W, strain dnm1, hits give low values 0.991 | locus YLL026W, hits give low values 1.01 | locus YLL041C, strain sdh2, hits give low values 1.01 | locus YLR027C, strain aat2, hits give low values 1.02 | locus YLR039C, strain RIC1, hits give low values 1.02 | locus YLR058C, strain SHM2, hits give low values 1.01 | locus YLR102C, strain apc9, hits give low values 0.997 | locus YLR113W, strain HOG1, hits give low values 1.04 | locus YLR221C, strain rsa3, hits give low values 1.03 | locus YLR258W, strain gsy2, hits give low values 0.999 | locus YLR262C, strain YPT6 (second series), hits give low values 0.987 | locus YLR262C, strain YPT6, hits give low values 1.01 | locus YLR268W, strain sec22, hits give low values 1.01 | locus YLR320W, strain mms22, hits give low values 1.02 | locus YLR330W, strain CHS5, hits give low values 1.01 | locus YLR342W, strain FKS1 (second series), hits give low values 1.01 | locus YLR342W, strain FKS1, hits give low values 1 | locus YLR357W, strain rsc2, hits give low values 1.01 | locus YLR370C, strain arc18, hits give low values 1.01 | locus YLR371W, strain rom2, hits give low values 1 | locus YLR384C, strain iki3, hits give low values 1.02 | locus YLR418C, strain cdc73, hits give low values 0.957 | locus YML016C, strain PPZ1, hits give low values 0.986 | locus YML032C, strain rad52, hits give low values 0.982 | locus YML120C, strain ndi1, hits give low values 1 | locus YML124C, strain tub3, hits give low values 0.99 | locus YMR058W, strain fet3, hits give low values 1.02 | locus YMR078C, strain ctf18, hits give low values 0.996 | locus YMR125W, strain sto1, hits give low values 1 | locus YMR129W, hits give low values 1.01 | locus YMR205C, strain PFK2, hits give low values 0.996 | locus YMR223W, strain ubp8, hits give low values 0.992 | locus YMR231W, strain pep5, hits give low values 0.987 | locus YMR263W, strain SAP30, hits give low values 1.02 | [7] 1.02 | locus YNL067W, strain RPL9B, hits give low values 1.01 | locus YNL071W, strain lat1, hits give low values 1 | [8] 1 | locus YNL183C, strain NPR1, hits give low values 0.985 | locus YNL209W, strain ssb2, hits give low values 1 | locus YNL233W, strain BNI4, hits give low values 1.01 | locus YNL248C, strain rpa49, hits give low values 1.02 | locus YNL250W, strain rad50, hits give low values 0.993 | locus YNL271C, strain bni1, hits give low values 1.01 | locus YNL298W, strain CLA4, hits give low values 0.984 | locus YNL307C, strain MCK1, hits give low values 1 | locus YNL322C, strain KRE1 (second series), hits give low values 1.02 | locus YNL322C, strain KRE1, hits give low values 1.01 | locus YNR049C, strain mso1, hits give low values 1.01 | locus YNR052C, strain pop2, hits give low values 1.01 | locus YOL012C, strain htz1 0.662 | locus YOL147C, strain pex11, hits give low values 0.979 | locus YOR001W, strain rrp6, hits give low values 1.04 | locus YOR061W, strain CKA2, hits give low values 1.01 | locus YOR069W, strain VPS5, hits give low values 1.01 | locus YOR070C, strain gyp1, hits give low values 1.02 | locus YOR080W, strain dia2, hits give low values 1.01 | locus YOR083W, strain WHI5, hits give low values 0.991 | locus YOR106W, strain vam3, hits give low values 1.02 | locus YOR136W, strain idh2, hits give low values 1.02 | locus YOR144C, strain elg1, hits give low values 0.985 | locus YOR184W, strain ser1, hits give low values 1.04 | locus YOR231W, strain MKK1, hits give low values 1.04 | locus YOR265W, strain rbl2, hits give low values 1.01 | locus YOR270C, strain vph1, hits give low values 1.01 | locus YOR290C, strain snf2, hits give low values 0.981 | locus YOR316C, strain cot1, hits give low values 0.991 | locus YPL051W, strain arl3, hits give low values 1.01 | locus YPL078C, strain atp4, hits give low values 0.981 | locus YPL106C, strain sse1, hits give low values 0.996 | locus YPL240C, strain hsp82, hits give low values 1.01 | locus YPL256C, strain CLN2, hits give low values 1.06 | locus YPR119W, strain clb2, hits give low values 1 | locus YPR141C, strain kar3, hits give low values 0.991 | locus YPR163C, strain tif3, hits give low values 0.995 | locus YPR167C, strain met16, hits give low values 0.996 | strain wtn01, hits give low values 0.997
